# Values joined by “and” are separate entries in the source; they are usually repeats but may differ in a detail not shown here. Equal entries are not always repeated. This is part of a sample that, as a whole, favours compounds with a hit. Of some 83,000 tested, about 20% had one in any assay.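 Single-dose data. Exposure time 48 hours. Values below 10 considered active.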 Values without a mark were called inactive. Active and inactive are the calls of the source.
# Test system: MDA-MB-468 breast
# Assay: NCI-60 one-dose screen, 48 h (100 = growth as untreated, 0 = no growth, -100 = all killed)
# Settings: 10 µM unless noted
row,SMILES,growth
1,C=CCn1c(SCC(=O)NCc2cc(C)c(O)c(C)c2)nc2ccc(Cl)cc2c1=O,91.1%
2,COC(=O)/C(CCC=C(C)C)=C1\[C@@H](OC(C)=O)C[C@@]2(C)[C@H]1C[C@@H](O)[C@H]1[C@@]3(C)CC[C@H](NCCCNCCCCNCCCN)[C@@H](C)[C@@H]3CC[C@@]12C,78.5%
3,CN1CC[C@H](c2c(O)cc(O)c3c(=O)cc(-c4ccccc4Cl)oc23)[C@H](O)C1,-42.7% (active)
4,COc1ccc2c(ccn2C(=O)N2c3ccccc3Sc3ccccc32)c1,21.8%
5,Cc1ccc(-c2nnc3sc(C4=Cc5ccccc5OC=C4)nn23)cc1,109%
6,C[C@@H](O)[C@H]1C(=O)N2C(C(=O)O)=C(SCCN=CN)C[C@H]12,-48.1% (active)
7,CC(N)C(Cc1ccccc1)c1ccc(Cl)cc1 (stereo not given),83.1%
8,COc1ccc(/C(C#N)=C/c2ccccc2OC)cc1,-14% (active)
9,O=c1cc(CSc2nnc(SCc3cc(=O)oc4c3ccc3ccccc34)o2)c2ccc3ccccc3c2o1,110%
10,C=C1C(=O)O[C@H]2[C@H]1CC/C(COC(=O)/C=C\C(=O)NCc1ccc(Cn3c(=O)sn(CCCCl)c3=O)cc1)=C\CC[C@@]1(C)O[C@@H]21,40.3%
11,O=C1Nc2ccccc2/C1=C/c1cn(C(=O)c2ccc(Cl)cc2)c2ccccc12,97.6%
12,COC(=O)c1cc(-c2cc(OC)c(OC)c(OC)c2)[nH]c1N/N=C/c1c(Cl)cccc1Cl,-9.15% (active)
13,O=C1[C@@H]2Cc3c([nH]c4ccccc34)[C@@H](c3ccc(Cl)cc3)N2C(=O)CN1C1CCN(Cc2c(F)cccc2F)CC1,40.3%
14,CCOc1ccc2cc(-c3nn(CC4CCN(C)CC4)c4ncnc(N)c34)ccc2c1,85.6% and 42%
15,O=C(/C=C/c1ccco1)c1ccccc1O,60.7%
16,Cc1nnc2nc(N)[nH]n2c1=O,108%
17,COc1cccc(C=Nc2cc(C(C)C)c(O)cc2C)c1O,95%
18,CN1C(=O)C2(Nc3cc(Cl)ccc3S2)c2cc(Cl)ccc21 (stereo not given),106%
19,COc1ccc(C2=NC(=O)NC2c2ccc(OC)cc2)cc1 (stereo not given),43.9%
20,c1cc[n+](Cc2c3ccccc3cc3c2ccc2ccccc23)cc1,-40.5% (active)

row,SMILES,growth
1,Nc1ncnc2c1N=C(c1ccc3c(c1)OCO3)CC(c1cccc(Nc3ccnc4cc(Cl)ccc34)c1)N2 (stereo not given),33.2%
2,COc1cc(C2CC(c3ccccc3)=NN2C=O)ccc1Oc1nc2c(c(=O)n(C)c(=O)n2C)n1C (stereo not given),63.9%
3,CC(C)C(=O)Nc1n[nH]c2cc(-c3cccc(NS(=O)(=O)C4CC4)c3)ccc12,21.6%
4,COc1cccc(/C=N/C(=S)NC2(C)C3CCC(C3)C2(C)C)c1O (stereo not given),57%
5,COC[C@@]1(C)CC[C@]2(C)CC[C@]3(C)C(=CC[C@@H]4[C@@]5(C)CCCNC(C)(C)[C@@H]5CC[C@]43C)C2C1 (stereo not given in full),50.9%
6,C=C1C(=O)O[C@@H]2/C=C(/C)C3=CC(=O)[C@@](C)(C[C@H](OC(=O)/C(C)=C\C)[C@@H]12)O3,-43.6% (active)
7,CCCCOc1nc2cc(Cl)ccc2cc1/C=C/c1cc(/C=C/c2cc3ccc(Cl)cc3nc2OCCCC)n(-c2ccccc2)n1,92%
8,COc1ccc(C(=O)OC2C(OC3C(O)COC(O[C@H]4C[C@H]5[C@@H]6CC=C7C[C@@H](O)CC[C@]7(C)[C@H]6CC[C@]5(C)[C@H]4[C@H](C)C(=O)CCC(C)C)C3OC(=O)C(C)C)OCC(O)C2O)cc1 (stereo not given in full),-2.45% (active)
9,COc1ccc(NC(=O)c2ccccc2-c2ccccc2)c(C(N)=O)c1,27.3%
10,CCCn1c2cc(OCc3cn(-c4ccc(Br)cc4)nn3)ccc2c2ccnc(C)c21,25.6%
11,O=C(Cn1nnc2ccccc21)N/N=C/c1c[nH]c2ccccc12,34.5%
12,N#Cc1ccc(C(F)(F)F)nc1N1CCC(C(=O)Nc2ccc(Cl)cc2)CC1,69.2%
13,O=C(O)CC(C(=O)O)/C(=C\c1ccccc1)c1ccccc1 (stereo not given),88.1%
14,COc1ccccc1OC(=O)Oc1ccccc1OC,106% and 119%
15,O=c1c2c(=NCCN3CCCC3)cc3c(=O)n(CCCN4CCOCC4)c(=O)c4c(-c5ccc(CN6CCCC6)cc5)cc(c(O)n1CCCN1CCOCC1)c2c4-3,-58.1% (active)
16,CN1COc2ccc3ccccc3c2C1,111%
17,COc1cccc(NC(=O)NCCNc2nccc(-c3c(-c4ccc(F)cc4)nc4sccn34)n2)c1,94.3%
18,CC(=O)C1=C(O)C=C2Oc3c(C(=O)/C=C/c4ccccc4)c(O)c(C)c(O)c3[C@]2(C)C1=O,30.3%
19,O=C(NC(Cc1ccc(O)cc1)C(=O)N=Nc1c(O)[nH]c2ccccc12)c1ccccc1 (stereo not given),109%
20,CC(C)(C)OC(=O)N1Cc2cc3ccccc3nc2C1CO (stereo not given),71.7%

# — PubChem BioAssay (NCI)
